# In PubChem BioAssay AID651821 (The Scripps Research Institute Molecular Screening Center, 2012):
# Hit rate of the full screen: of about 370,000 compounds, about 4,700 (1.3%) were called active.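 The calls were made as follows: active = inhibition above the plate cutoff, the mean of all test compounds on that plate plus 3 SD (cut at about 35% in these data); inactive = the rest.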 This excerpt belongs to a sample that is enriched for actives.
# Assay: small molecules binding CAG repeat RNA – biochemical, fluorescence, primary screen (AID 651821);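 also: 0% = DMSO alone and 100% = 100 µM mitoxantrone as full dye displacement; higher means more dye released from RNA so lower well fluorescence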
# Conditions: r(CAG) RNA repeat, TO-PRO-1 dye displacement fluorescence; at 3 µM; hits give high values
row,Structure (SMILES),inhibition
1,CN1CCN(S(=O)(=O)c2cccc(C(=O)Nc3cccc(S(N)(=O)=O)c3)c2)CC1,1.84% (inactive)
2,Cc1c(C)c2cc3c4c(oc3c(C)c2oc1=O)CCCC4,5.96% (inactive)
3,CCCCCCCCN1C(=O)[C@@H](CC(=O)NCc2ccccc2)C[C@@]2(C(=O)OC)C1=C[C@H](C(C)(C)C)O[C@@H]2C,1.31% (inactive)
4,C=CCN=C1NC(c2cccc(C(F)(F)F)c2)C(C(=O)OC)=C(C)N1C (centres undefined),6.1% (inactive)
5,O=C1Nc2ccccc2OC1CC(=O)N1CCCCCCC1 (centres undefined),4.22% (inactive)
6,COc1cccc(CSc2nnc(-c3cccnc3)n2Cc2ccccc2)c1,3.2% (inactive)
7,CCOC(CNC(=O)C1CCN(S(=O)(=O)c2ccc3nc4c(c(C(=O)O)c3c2)CC(C)CC4)CC1)OCC (centres undefined),25.9% (inactive)
8,O=C(Nc1ccc(Br)cc1)OCCN1C(=O)CCC12CCC(c1ccccc1)CC2 (centres undefined),5.9% (inactive)
9,Cc1csc(CN(C)C(=O)CC2C(=O)NCCN2CC(C)(C)C)n1 (centres undefined),-3.94% (inactive)
10,COc1ccc(C(CNC(=O)c2ccc(S(=O)(=O)Nc3ccccc3C)cc2)N2CCOCC2)cc1 (centres undefined),-3.71% (inactive)
11,COC(=O)[C@]12C[C@H](CC(=O)N3CCN(C(=O)C4CC4)CC3)C(=O)N(Cc3ccc4c(c3)OCO4)C1=C[C@H](C(C)(C)C)O[C@@H]2C,1.7% (inactive)
12,C#Cc1ccc(NC(=O)C2(C)CCN2C(=O)Cc2ccc(-c3ccccc3)cc2)cc1 (centres undefined),9.25% (inactive)
13,COc1ccc(/C=C(/NC(=O)c2ccccc2)C(=O)Nc2cccc(C(=O)O)c2)cc1,6.11% (inactive)
14,COc1ccc(S(=O)(=O)NC(=O)C2(C)CCN2C(=O)c2ccccc2CCc2ccccc2)cc1 (centres undefined),43.4% (active)
15,O=C(CSc1nc2ccccc2nc1N1CCCCC1)N1CCN(S(=O)(=O)c2cccc([N+](=O)[O-])c2)CC1,12% (inactive)
16,O=C(Nc1ccccc1C(=O)O)c1ccc(N2C(=O)C3CC=CCC3C2=O)cc1 (centres undefined),13.8% (inactive)
17,CCOc1ncccc1C(=O)Nc1ccc(S(=O)(=O)Nc2nc(C)cc(C)n2)cc1,16.8% (inactive)
18,O=C(C(=O)N1CCC(CNS(=O)(=O)Cc2ccccc2)CC1)c1cc2ccccc2o1,3.81% (inactive)
19,Cc1cc(C(=O)NN=C/C=C/c2ccco2)n[nH]1,12% (inactive)
20,CCOc1ccc(NC(=O)C(C)N2C(=O)c3ccccc3C2=O)cc1 (centres undefined),-4.17% (inactive)
21,COc1ccc(CN(CCN2CCOCC2)C(=O)c2ccc(C)cc2)cc1OC,1.93% (inactive)

row,Structure (SMILES),inhibition
1,Cc1ccc(S(=O)(=O)N2[C@@H](c3cccc4ccccc34)C(C(=O)O)=C[C@H]2C(C)(C)C)cc1,50.6% (active)
2,N#Cc1c(-c2ccccc2)cc(-c2ccccc2)nc1SCC(=O)O,55% (active)
3,Cc1noc(C)c1NC(=O)Nc1ccc2c(c1)C(=O)N([C@H](C)CO)C[C@H](C)[C@H](CN(C)Cc1ccncc1)OCCCC[C@@H](C)O2,6.45% (inactive)
4,N#Cc1c(-c2cccs2)nc(SCC(=O)c2ccc(Br)cc2)[nH]c1=O,76% (active)
5,CCCCC[C@@H]1C=C(C(=O)O)[C@H](c2ccc(C#N)cc2)N1S(=O)(=O)c1ccc(C)cc1,62.3% (active)
6,COc1ccccc1CSc1ncc(-c2ccc([N+](=O)[O-])cc2)[nH]1,6.09% (inactive)
7,CC1(C(=O)NS(=O)(=O)c2ccccc2)CCN1C(=O)Cc1ccc(-c2ccccc2)cc1 (centres undefined),41.7% (active)
8,Cc1cccc(NS(=O)(=O)c2ccc(C)c(C(=O)NCC(c3ccccc3)N(C)C)c2)c1 (centres undefined),-4.14% (inactive)
9,COc1ccccc1C(=O)NCCC(=O)NN1C(=O)NC2(CCCCC2)C1=O,-4.93% (inactive)
10,COc1ccc(N2CCN(CCNS(=O)(=O)c3ccc(C(C)(C)C)cc3)CC2)cc1,-0.11% (inactive)
11,COC(=O)C1=C(C)N(Cc2ccccc2C(F)(F)F)C(=NCc2ccc(C(F)(F)F)cc2)NC1c1ccc(F)cc1 (centres undefined),1.68% (inactive)
12,COc1ccc(C2C(C#N)=C(N)Oc3n[nH]c(C)c32)cc1CN1CCN(c2ccc(F)cc2)CC1 (centres undefined),0.94% (inactive)
13,CCOc1ccc(-n2c(SCC(=O)Nc3cc(C)c(NC(=O)c4ccccc4)cc3OC)nnc2-c2cccs2)cc1,10.2% (inactive)
14,C[C@@H]1COc2cccc(N3CCCC3)c2S(=O)(=O)N1C,1% (inactive)
15,CCOC(=O)c1cc2cc(-c3c(C(=O)OCC)oc4cc(O)cc(O)c4c3=O)ccc2o1,42.5% (active)
16,COc1ccc(S(=O)(=O)Nc2ccc3c(c2)C(=O)N([C@H](C)CO)C[C@H](C)[C@@H](CN(C)C)OCCCC[C@H](C)O3)cc1,8.48% (inactive)
17,C=CCSc1nnc(N2C(=O)C(O)=C(C(=O)c3ccco3)C2c2ccc(F)cc2)s1 (centres undefined),18.7% (inactive)
18,Cc1ccc(NS(=O)(=O)c2ccc(N/N=C/c3ccccc3OCC(=O)O)c([N+](=O)[O-])c2)c(C)c1,86.9% (active)
19,COc1ccc(NS(=O)(=O)c2ccc(C(=O)Nc3c(C)n(C)n(-c4ccccc4)c3=O)cc2)cc1,10.7% (inactive)
20,COC(=O)[C@@]12CCCCC=C1N(CCc1ccc(Cl)cc1)C(=O)[C@H]2CC(=O)NCc1ccc(OC)c(OC)c1,8.28% (inactive)
21,CCOc1cc(/C=C2/N=C(c3ccc(C(C)(C)C)cc3)OC2=O)cc(Cl)c1OS(C)(=O)=O,67% (active)

row,Structure (SMILES),inhibition
1,COCCCNC(=O)C[C@H]1C[C@@]2(C(=O)OC)C(=C[C@H](C(C)(C)C)O[C@@H]2C)N(Cc2ccc3c(c2)OCO3)C1=O,-0.27% (inactive)
2,CCOC(=O)c1ccccc1N1C(=O)C2Sc3[nH]c(=O)sc3C(/C=C/c3ccccc3)C2C1=O (centres undefined),54% (active)
3,Nc1cccc(-c2cc(-c3ccccc3)nc(-c3cccc(N)c3)n2)c1,35.3% (active)
4,Cc1ccc(CSc2nc(-c3ccccc3)c(C#N)c(=O)[nH]2)cc1,84.2% (active)
5,COC(=O)Cc1cc(=O)n(-c2nc3ccccc3s2)[nH]1,60.6% (active)
6,COC(=O)CSc1ncnc2c1cnn2-c1ccc(C)cc1C,-5.94% (inactive)
7,O=C(NCC1(N2CCCCC2)CCCCC1)c1cccc(S(=O)(=O)Nc2ccccc2Cl)c1,16.6% (inactive)
8,CCSc1nnc(SCC(=O)NNC(=O)c2ccccc2F)s1,1.18% (inactive)
9,CC(C)N1CCCCC(NC(=O)C(C)(C)C)C1=O (centres undefined),0.73% (inactive)
10,COC(=O)Cc1csc(Nc2c(C)n(C)n(-c3ccccc3)c2=O)n1,3.58% (inactive)
11,CC1CCN(c2ccc(C(=O)O)cc2NS(=O)(=O)c2ccc(Br)s2)CC1,33% (inactive)
12,Cc1nnc(SC(C(=O)c2ccccc2)c2ccccc2)[nH]c1=O (centres undefined),4.12% (inactive)
13,Cc1noc(C)c1S(=O)(=O)NCCc1ccc(S(N)(=O)=O)cc1,2.53% (inactive)
14,CCN(CC(=O)Nc1cc(Cl)ccc1C)C(=O)Cn1c(=O)cnc2ccccc21,-5.99% (inactive)
15,C/C(=N/NC(=O)c1cc(Cl)ccc1O)C12CC3CC(CC(C3)C1)C2,14.9% (inactive)
16,COc1ccc(C#CCNCc2ccc(OC)cc2OC)cc1,7.62% (inactive)
17,CCOc1ccc(/C=C/C(=O)N(CC)CC(=O)NCc2cccs2)cc1OC,-8.5% (inactive)
18,Cc1cccc(OCC(=O)Nc2ccc(C(=O)O)cc2NC(=O)COc2cccc(C)c2)c1,50.5% (active)
19,CCc1ccccc1OCC(=O)Nc1ccc(C)c(S(=O)(=O)N2CCCCCC2)c1,3.67% (inactive)
20,CC(=O)NC(c1ccccc1)c1nc(-c2cccc(C(C)C)c2)cs1 (centres undefined),0.86% (inactive)
21,Cc1sc2nc(SCC(=O)c3ccc(O)c(O)c3)n(Cc3ccco3)c(=O)c2c1C,60.5% (active)

row,Structure (SMILES),inhibition
1,CCc1nnc(NC(=O)CSc2nnnn2-c2cccc(C(C)=O)c2)s1,-0.71% (inactive)
2,COC(=O)c1cc2c(c3c4ccccc4n(S(=O)(=O)c4cccc(C)c4)c13)C(=O)N(Cc1ccccc1)C2,15.1% (inactive)
3,COc1ccc(C(C)(NC(C)=O)c2nc(-c3ccc(S(C)(=O)=O)cc3)cs2)cc1 (centres undefined),-0.32% (inactive)
4,CCOc1ccc(Br)cc1S(=O)(=O)Nc1ccc(S(=O)(=O)Nc2cc(C)on2)cc1,14.9% (inactive)
5,CC(=O)Oc1c(C(=O)c2nnc(C)o2)c(=O)n(Cc2ccccc2)c2ccccc12,2.47% (inactive)
6,Cn1c(CNc2nc(-c3ccccc3)cs2)nnc1SCC(=O)c1ccccc1,8.83% (inactive)
7,COc1ccc(Cl)cc1C=CC=NNC(=O)c1ccncc1,1.27% (inactive)
8,O=C1C=C(c2ccc(Cl)cc2)C(=O)N1Nc1ccccc1,8.98% (inactive)
9,COc1ccc2c(c1)CN1CN(CCc3ccccc3)S(=O)(=O)CC21 (centres undefined),3.05% (inactive)
10,Cc1ccc(N(CCC(=O)O)S(=O)(=O)c2cccc(C(F)(F)F)c2)cc1,5.06% (inactive)
11,COc1cc(NC(=O)c2ccccc2NS(=O)(=O)c2ccc(Cl)s2)cc(OC)c1,84.6% (active)
12,CCOc1ccc(C(=O)Nc2ccc(S(=O)(=O)Nc3cc(C)on3)cc2)cc1,39.1% (active)
13,COC(=O)[C@]12C[C@H](CC(=O)NCc3ccc(C)o3)C(=O)N(CCC3=CCCCC3)C1=C[C@H](C(C)(C)C)O[C@@H]2C,0.73% (inactive)
14,C[C@H](O)[C@@H]1CN2CCc3ccc(-c4ccc5c(c4)OCO5)cc3[C@@H]2C[C@@H]1N(C)C(=O)C1CCCCC1,6.89% (inactive)
15,COc1ccc(-c2nn(-c3ccccc3)cc2/C=C\C(=O)Nc2ccc(C(=O)O)cc2)cc1,83.7% (active)
16,CCCCNC(=O)C[C@@H]1C[C@@]2(C(=O)OCC)CCC=C2N(Cc2cccc3ccccc23)C1=O,1.85% (inactive)
17,CC(=O)N1C[C@@H](CO)[C@@H](N(C)C(=O)C(C)(C)C)C[C@H]1c1ccccc1Br,-1.82% (inactive)
18,Cc1ccc(Cc2nnc(SCC(=O)Nc3ccc(C)cc3C)[nH]c2=O)cc1,10.1% (inactive)
19,Cc1ccc([C@@H]2CC=C(C(=O)O)[C@H](c3cccc(Cl)c3)N2S(=O)(=O)c2ccc(C)cc2)cc1,77.2% (active)
20,COc1ccccc1OC(C)C(=O)Nc1ccc(S(=O)(=O)Nc2nccs2)cc1 (centres undefined),19.7% (inactive)
21,COc1cc(NC(=O)COc2ccccc2Cl)ccc1NC(=O)C(C)C,-5.61% (inactive)
